{"source": "the supplement of paper PMC10941209"}
{"system": "Toxoplasma gondii RH 2F1 tachyzoites (intracellular in HFF)", "test": "parasite survival relative to DMSO control; higher = less antiparasitic activity, active = 20 or less", "details": "1 µM; 72 h", "outline": "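Parasite survival was taken as the CPRG signal relative to DMSO-treated infected wells, given as a percentage. To obtain it, HFF cells (5 × 10^3 cells/well, 96-well plates) were infected for 3 h in D2 medium with 5 × 10^3 β-galactosidase-expressing Toxoplasma gondii RH-2F1 tachyzoites, then exposed to compound at 1 μM for 72 h at 37°C in 5% CO2. Absorbance at 570 nm was measured 30 min after CPRG was added to lysed cells, and 2 or more biological replicates were run.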"}
{"smiles": "O=C(O)c1cc(-c2ccccc2)nc2ccccc12", "parasite survival": "67.9% (inactive)"}
{"smiles": "COc1ccc2nc(-c3ccccc3)cc(O)c2c1", "parasite survival": "6.87% (active)"}
{"smiles": "COc1cccc(N2CCN(C3=Nc4c(F)cccc4[C@H](CC(=O)O)N3c3cc(C(F)(F)F)ccc3OC)CC2)c1", "parasite survival": "41.2% (inactive)"}
{"smiles": "CCOCc1nc2c(N)nc3ccccc3c2n1CC(C)(C)O", "parasite survival": "55.5% (inactive)"}
{"smiles": "CC(C)(C)NC(=O)N[C@H](C(=O)N1C[C@H]2[C@@H]([C@H]1C(=O)NC(CC1CCC1)C(=O)C(N)=O)C2(C)C)C(C)(C)C", "note": "(some centres undefined)", "parasite survival": "48.5% (inactive)"}
{"smiles": "O=c1cc(Nc2ccc3ccccc3c2)[nH]c(=O)[nH]1", "parasite survival": "53.3% (inactive)"}
{"smiles": "CC(C)Nc1ncnc2c1cnn2-c1ccc(Cl)cc1", "parasite survival": "58.2% (inactive)"}
{"smiles": "Fc1ccc2c(/C=C/c3cccnc3)c[nH]c2c1", "parasite survival": "29.1% (inactive)"}
{"smiles": "O=C(NO)C1(CS(=O)(=O)c2ccc(Oc3ccc(Cl)cc3)cc2)CCOCC1", "parasite survival": "66% (inactive)"}
{"smiles": "C[C@H](NC(=O)C(=O)Nc1ccccc1C(C)(C)C)C(=O)N[C@@H](CC(=O)O)C(=O)COc1c(F)c(F)cc(F)c1F", "parasite survival": "6% (active)"}
{"smiles": "C[C@H]1[C@@H](c2cccc(C(F)(F)F)c2)OC(=O)N1C(=O)NCc1cncc2ccccc12", "parasite survival": "40.6% (inactive)"}
{"smiles": "O=C(O)C[C@H]1CC[C@H](c2ccc(-c3ccc(Nc4ccc(C(F)(F)F)nc4)cn3)cc2)CC1", "parasite survival": "42.6% (inactive)"}
{"smiles": "C[C@@H]1O[C@@H]1P(=O)(O)O", "parasite survival": "46.3% (inactive)"}
{"smiles": "c1ccc(Cn2c(-c3ccccn3)nc3ccccc32)cc1", "parasite survival": "61.7% (inactive)"}
{"smiles": "COc1cc(C2C3=C(CC(C)(C)CC3=O)Nc3ccccc3N2C(C)=O)ccc1OCc1ccccc1", "note": "(centres undefined)", "parasite survival": "56.3% (inactive)"}
{"smiles": "Oc1ccc2[nH]c(-c3ccccc3)nc2c1", "parasite survival": "66.2% (inactive)"}
{"smiles": "COc1cc(C)c2c(Oc3cccc(C(F)(F)F)c3)c(OC)cc(NC(C)CCCN)c2n1", "note": "(centres undefined)", "parasite survival": "27.2% (inactive)"}
{"smiles": "COC(=O)Nc1nc2cc(Sc3ccccc3)ccc2[nH]1", "parasite survival": "25.4% (inactive)"}
{"smiles": "O=S(=O)(Nc1ccccc1)c1ccc(NC(=S)Nc2ccccc2)cc1", "parasite survival": "47.2% (inactive)"}
{"smiles": "CCCC1(C2CC2)c2cc(Cl)ccc2NC(=O)N1C", "note": "(centres undefined)", "parasite survival": "70.4% (inactive)"}
{"smiles": "Nc1cccc(-c2nc(N)nc(NC3Cc4ccccc4C3)n2)c1", "parasite survival": "42.3% (inactive)"}
{"smiles": "O=C(CP(=O)(O)O)NCCc1cccc(Oc2ccccc2)c1", "parasite survival": "40.8% (inactive)"}
{"smiles": "N=C(N)NCCCCC(=O)Nc1cc(C(F)(F)F)cc(NC(=O)c2cc(C(=O)Nc3cc(C(F)(F)F)cc(NC(=O)CCCCNC(=N)N)c3O[C@@H]3CCNC3)ncn2)c1O[C@@H]1CCNC1", "parasite survival": "58.7% (inactive)"}
{"smiles": "C=C[C@]1(C)C[C@@H](OC(=O)CS[C@@H]2C[C@H]3CC[C@@H](C2)N3C)[C@]2(C)[C@H](C)CC[C@]3(CCC(=O)[C@H]32)[C@@H](C)[C@@H]1O", "parasite survival": "18.1% (active)"}
{"smiles": "COc1ccc(C)cc1NC(=O)c1ccc(S(=O)(=O)N2CCCCC2)cc1", "parasite survival": "60% (inactive)"}
{"smiles": "CC(C)/N=c1\\cc2n(-c3ccc(Cl)cc3)c3ccccc3nc-2cc1Nc1ccc(Cl)cc1", "parasite survival": "4.63% (active)"}
{"smiles": "O=S(=O)(Nc1ccc(-n2cccc2)cc1)c1ccc(Cl)c(Cl)c1", "parasite survival": "58.1% (inactive)"}
{"smiles": "N[C@H]1CCC[C@H]1C(=O)O", "parasite survival": "78.4% (inactive)"}
{"smiles": "NC1(C(=O)O)CCP(=O)(O)CC1", "note": "(centres undefined)", "parasite survival": "77.4% (inactive)"}
{"smiles": "CCc1ccc(C2CC(C(F)(F)F)n3ncc(C(=O)NCc4ccc(OC)cc4)c3N2)cc1", "note": "(centres undefined)", "parasite survival": "25.4% (inactive)"}
{"smiles": "O=C(CSc1nnc(Br)n1-c1ccc(C2CC2)c2ccccc12)Nc1ccc(C(=O)O)cc1Cl", "parasite survival": "61% (inactive)"}
{"smiles": "Clc1cc2nc(C3CCNCC3)n(Cc3ccc(CNCCc4c[nH]cn4)cc3)c2cc1Cl", "parasite survival": "66.5% (inactive)"}
{"smiles": "CC[C@H]1OC(=O)[C@H](C)[C@@H](O[C@H]2C[C@@](C)(OC)[C@@H](O)[C@H](C)O2)[C@H](C)[C@@H](O[C@@H]2O[C@H](C)C[C@H](N(C)C)[C@H]2O)[C@](C)(O)C[C@@H](C)C(=O)[C@H](C)[C@@H](O)[C@]1(C)O", "parasite survival": "13.9% (active)"}
{"smiles": "CC(C)(C)c1ccc(C(=O)NC(=O)N2CCCc3ccccc32)cc1", "parasite survival": "49.9% (inactive)"}
{"smiles": "O=C(CC1Sc2ncnn2C1=O)Nc1ccc(Br)cc1", "note": "(centres undefined)", "parasite survival": "28.1% (inactive)"}
{"smiles": "CN(C)CCCOc1ccc(-c2ccc3ncc4c(c3c2)n(C2CCOCC2)c(=O)n4C)cn1", "parasite survival": "50.5% (inactive)"}
{"smiles": "CC(C)(C)c1ccc(Oc2ccc(N)cc2)cc1", "parasite survival": "81.4% (inactive)"}
{"smiles": "O=c1oc2ccc(Br)cc2cc1CSc1ncc[nH]1", "parasite survival": "63.6% (inactive)"}
{"smiles": "COc1ccc2cc3[n+](cc2c1OCCN(CCn1cncn1)Cc1ccc(F)cc1F)CCc1cc2c(cc1-3)OCO2", "parasite survival": "47.3% (inactive)"}
